Data taken from PubChem BioAssay.
Several values for one entry are separate records, joined by “and”; a condition that tells them apart may be missing. Equal values may be shown once. Inconclusive results are not listed. Some compounds were tested as several samples or in several runs, with calls that do not always agree. Activity calls are given as the source filed them.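 The calls were made as follows, unless noted: active = compounds whose cell count with miR-34 switched on is under 0.7 times the count with it off; inactive = the rest.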

Legend:
[1] = JHH-DIPG-1 glioma cell viability, MIPE5.0 library, CellTiter-Glo luminescence, qHTS (AID 1347067; cut-off not given, nearly all actives have AC50 up to about 26 µM;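 also: cells exposed to compound for 48 hours before readout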); conditions: JHH-DIPG-1 glioma viability, CellTiter-Glo ATP luminescence
[2] = SU-DIPG-XXV glioma cell viability, MIPE5.0 library, qHTS (AID 1347068; cut-off not given, nearly all actives have IC50 up to about 30 µM)
[3] = survival rescue of mitochondrial mutant cells in low glucose, primary screen, MELAS cybrids, Rieske KO mouse fibroblasts, CellTiter-Glo (AID 1508586;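 active = mean z-score across replicates of 1.96 or higher in either the MELAS or the Rieske mutant cell line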;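 also: z relative to plate mean and SD of compound and empty wells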)
[4] = viability rescue of complex I mutant cybrids, primary screen, cell-based, galactose medium, ATP luminescence (AID 1645843;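 active = z-score of at least 1.8 in each of two replicates, scored against plate mean and spread of sample wells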;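 also: positive z means more ATP and so rescue of galactose-driven cybrid death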); conditions: complex I mutant cybrid cells, 72 h, stronger effect = higher value
[5] = sensitizers of A549 cells to miR-34 induction, primary screen, imaging, A549 dox-inducible miR-34, nuclei and caspase counts (AID 1347080); conditions: A549 miR-34 inducible, Hoechst nuclei count, 48 h
[6] = phospholipid biosynthesis inhibitors in animal cells, primary screen, cell-based, LOPAC library, screen 4 (AID 1347384; call rule not given here); conditions: phospholipid biosynthesis inhibition screen, at 10 µM
[7] = molecular target: NAD(+) hydrolase SARM1 (Homo sapiens) (UniProt Q6SZW1); assay: SARM1 TIR NADase inhibitors, cell lysate, NAD-Glo luminescence (AID 1508614;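 active = compound whose remaining NAD level is above about 45 nM, limit read from the data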;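 also: higher remaining NAD means stronger inhibition of SARM1 NADase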); conditions: SAM-TIR HEK293T lysate NADase, at 1 µM, stronger effect = higher value
[8] = molecular target: Mitogen-activated protein kinase 7 (Homo sapiens) (UniProt Q13164); assay: ERK5 transactivation activators in reporter cells, primary screen, cell-based, HTS (AID 1508626;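 active = luciferase signal above three times the same-plate solvent-only control wells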;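 also: luciferase driven by Gal4-ERK5 fusion binding five Gal4 sites before minimal TATA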); conditions: HeLa Gal4-ERK5 transactivation, 18 h, at 5 µM, stronger effect = higher value
[9] = SU-DIPG-VI glioma cell viability, MIPE4.0 library, CellTiter-Glo luminescence, qHTS (AID 1347066; cut-off not given, nearly all actives have AC50 up to about 30 µM;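 also: cells exposed to compound for 48 hours before readout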); conditions: CellTiter-Glo ATP luminescence
[10] = inhibitors of Cryptococcus chitosan production, flow cytometry, Cibacron Brilliant Red staining (AID 1347148; call rule not given here;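 also: compound exposure lasted three days at 37 degrees C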); conditions: Cryptococcus neoformans chitosan, stronger effect = lower value; at 10 µM unless noted
[11] = MELAS cybrid survival, CellTiter-Glo 48 h, stronger effect = higher value
[12] = Rieske KO mouse fibroblast survival, CellTiter-Glo 72 h
[13] = stronger effect = lower value, cell number ratio, induced over uninduced
[14] = measured here: relative caspase fold change +Dox/-Dox
[15] = measured here: total cells with miR-34 induction, stronger effect = lower value
[16] = measured here: total cells without miR-34 induction

Chain of NAD(+) hydrolase SARM1 (Homo sapiens) (Q6SZW1 whole entry, looked up, the tested form may be a part): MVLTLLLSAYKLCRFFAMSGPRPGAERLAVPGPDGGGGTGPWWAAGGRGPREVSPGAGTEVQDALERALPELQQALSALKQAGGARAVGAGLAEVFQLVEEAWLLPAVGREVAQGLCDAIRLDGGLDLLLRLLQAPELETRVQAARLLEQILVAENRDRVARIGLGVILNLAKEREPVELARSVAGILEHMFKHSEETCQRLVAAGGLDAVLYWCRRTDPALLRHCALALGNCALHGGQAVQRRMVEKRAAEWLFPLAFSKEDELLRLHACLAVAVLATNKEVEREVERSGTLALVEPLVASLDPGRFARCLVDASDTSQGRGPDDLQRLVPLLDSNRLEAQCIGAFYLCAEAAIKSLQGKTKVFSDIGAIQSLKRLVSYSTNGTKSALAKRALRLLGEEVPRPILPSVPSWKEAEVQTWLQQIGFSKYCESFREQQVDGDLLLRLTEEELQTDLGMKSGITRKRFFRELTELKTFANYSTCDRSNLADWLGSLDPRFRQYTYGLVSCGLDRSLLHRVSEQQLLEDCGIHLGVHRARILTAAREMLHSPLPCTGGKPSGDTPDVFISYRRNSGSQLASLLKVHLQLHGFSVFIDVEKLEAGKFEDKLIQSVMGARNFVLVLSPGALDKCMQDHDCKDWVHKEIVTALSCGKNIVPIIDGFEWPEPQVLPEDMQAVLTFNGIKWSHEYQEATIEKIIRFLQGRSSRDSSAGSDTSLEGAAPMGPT
Chain of Mitogen-activated protein kinase 7 (Homo sapiens) (Q13164 whole entry, looked up, the tested form may be a part): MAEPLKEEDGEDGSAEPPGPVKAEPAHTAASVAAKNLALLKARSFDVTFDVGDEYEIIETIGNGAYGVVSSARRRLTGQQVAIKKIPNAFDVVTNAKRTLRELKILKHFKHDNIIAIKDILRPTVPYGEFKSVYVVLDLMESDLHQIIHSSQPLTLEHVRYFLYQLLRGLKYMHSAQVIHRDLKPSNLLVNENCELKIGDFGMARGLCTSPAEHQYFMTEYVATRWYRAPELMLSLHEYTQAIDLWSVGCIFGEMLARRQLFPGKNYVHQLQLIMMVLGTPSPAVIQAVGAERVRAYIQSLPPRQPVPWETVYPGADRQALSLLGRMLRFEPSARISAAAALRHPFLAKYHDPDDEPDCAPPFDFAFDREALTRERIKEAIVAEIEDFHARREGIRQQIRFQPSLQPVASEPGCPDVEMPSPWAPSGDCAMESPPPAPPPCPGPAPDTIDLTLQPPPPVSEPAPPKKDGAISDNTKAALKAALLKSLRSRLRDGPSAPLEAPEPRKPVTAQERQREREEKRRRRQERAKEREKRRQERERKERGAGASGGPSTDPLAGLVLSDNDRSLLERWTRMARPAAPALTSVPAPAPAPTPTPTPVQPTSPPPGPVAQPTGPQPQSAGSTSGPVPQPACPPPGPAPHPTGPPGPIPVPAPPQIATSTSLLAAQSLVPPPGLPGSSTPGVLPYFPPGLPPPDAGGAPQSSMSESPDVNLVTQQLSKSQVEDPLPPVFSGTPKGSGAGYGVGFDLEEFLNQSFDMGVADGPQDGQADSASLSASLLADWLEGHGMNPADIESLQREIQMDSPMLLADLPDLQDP

Compound	outcome [1]	outcome [2]	z-score [3, 11]	z-score [3, 12]	z-score [4]	fold change [5, 13]	fold change [5, 14]	cell count [5, 15]	cell count [5, 16]	outcome [6]	remaining NAD [7]	luciferase signal [8]	outcome [9]	fold fluorescence [10]
COc1cc(C(=O)NS(=O)(=O)c2ccccc2C)ccc1Cc1cn(C)c2ccc(NC(=O)OC3CCCC3)cc12	inactive	inactive	-0.216 (inactive) and 0.374 (inactive) and -0.157 (inactive)	0.567 and -0.073 and 0.0854	1.64 (inactive) and 1.23 (inactive)	–	–	–	–	–	–	–	–	–
C[C@H]1c2cccc(O)c2C(O)=C2C(=O)[C@]3(O)C(O)=C(C(N)=O)C(=O)[C@@H](N(C)C)[C@@H]3[C@@H](O)[C@@H]21	–	–	0.0416 (inactive) and -0.292 (inactive)	-2.32 and -1.86	2.63 (active) and 2.23 (active)	0.948 (inactive) and 0.723 (inactive) and 0.815 (inactive)	0.896 and 4.48 and 1.65	1440 and 3910 and 7870	1520 and 5410 and 9650	inactive	10 nM (inactive)	64 AU (inactive)	–	–
Cc1nc2n(c(=O)c1CCN1CCC(c3noc4cc(F)ccc34)CC1)CCCC2	–	–	1.35 (inactive) and -1.13 (inactive) and -0.64 (inactive)	0.0817 and 0.437 and -0.833	-1.22 (inactive) and -0.71 (inactive)	–	–	–	–	–	10 nM (inactive)	–	inactive	–
CCCCC(=O)O[C@]1(C(=O)CO)[C@@H](C)C[C@H]2[C@@H]3CCC4=CC(=O)C=C[C@]4(C)[C@@]3(F)[C@@H](O)C[C@@]21C	inactive	inactive	–	–	–	–	–	–	–	–	10 nM (inactive)	80 AU (inactive)	–	–
C=CC(N)CCC(=O)O (stereo not drawn)	–	–	-0.0921 (inactive)	0.0881	0.155 (inactive)	0.942 (inactive) and 0.866 (inactive) and 0.941 (inactive)	1.9 and 1.11 and 2.08	9530 and 8830 and 11000	10100 and 10200 and 11700	inactive	10 nM (inactive)	92 AU (inactive)	–	–
CN1Cc2c(N)cccc2C(c2ccccc2)C1 (stereo not drawn)	–	–	0.549 (inactive)	0.0395	-0.015 (inactive)	1.2 (inactive) and 0.943 (inactive) and 0.87 (inactive)	1.05 and 0.932 and 4.35	9850 and 8420 and 10600	8240 and 8920 and 12100	inactive	17 nM (inactive)	88 AU (inactive)	–	–
CC1(C)O[C@H]2CC(=O)OC[C@]23[C@H]2CC[C@@]4(C)[C@H](c5ccoc5)OC(=O)[C@H]5O[C@]54[C@]2(C)C(=O)C[C@@H]13	–	–	–	–	–	–	–	–	–	–	–	80 AU (inactive)	inactive	–
Nc1ccc(S(=O)(=O)Nc2ccnn2-c2ccccc2)cc1	–	–	-0.791 (inactive)	-0.133	0.735 (inactive)	0.969 (inactive) and 0.9 (inactive)	1.76 and 1.07	10100 and 7980	10500 and 8860	inactive	10 nM (inactive)	96 AU (inactive)	–	–
CN(C)CCCN1c2ccccc2Sc2ccccc21	–	–	-0.514 (inactive)	-0.0726	-0.99 (inactive)	0.997 (inactive) and 0.896 (inactive) and 0.916 (inactive)	1.96 and 1.17 and 2.21	7860 and 8360 and 9720	7880 and 9340 and 10600	inactive	10 nM (inactive)	44 AU (inactive)	–	–
CCCc1c(OCCCCc2nn[nH]n2)ccc(C(C)=O)c1O	–	–	–	–	2.16 (active)	0.952 (inactive) and 0.923 (inactive) and 1.01 (inactive)	1 and 1.28 and 1.02	9490 and 5900 and 5660	9970 and 6400 and 5590	–	–	–	–	4.57 (inactive)
CCCC(C(=O)OCCN(CC)CC)(c1ccccc1)c1ccccc1	–	–	-2.4 (inactive)	0.38	-1.28 (inactive)	0.769 (inactive) and 0.897 (inactive) and 0.979 (inactive)	1.28 and 1.07 and 2.3	4500 and 7370 and 10800	5860 and 8210 and 11000	inactive	10 nM (inactive)	60 AU (inactive)	–	–
C=CCc1ccccc1OCC(O)CNC(C)C (stereo not drawn)	–	–	-0.407 (inactive) and -0.689 (inactive)	-0.409 and 0.651	-0.345 (inactive) and 0.39 (inactive)	0.963 (inactive) and 0.998 (inactive) and 0.909 (inactive)	1.1 and 1.18 and 0.556	10100 and 7510 and 7890	10500 and 7520 and 8680	inactive	10 nM (inactive)	60 AU (inactive)	–	–
CO[C@@]1(NC(=O)CSCC#N)C(=O)N2C(C(=O)O)=C(CSc3nnnn3C)CS[C@@H]21	–	–	-0.493 (inactive)	-0.322	0.77 (inactive)	1.01 (inactive) and 0.961 (inactive)	1.5 and 1.13	11000 and 9300	10900 and 9680	inactive	10 nM (inactive)	108 AU (inactive)	–	–
CC(=O)N[C@@H](CS)C(=O)O	–	–	-0.217 (inactive) and 0.201 (inactive)	0.862 and -0.824	0.55 (inactive)	1.05 (inactive) and 0.885 (inactive) and 0.922 (inactive)	0.401 and 1.12 and 0.735	10500 and 7510 and 10400	9960 and 8480 and 11200	inactive	10 nM (inactive)	40 AU (inactive)	–	–
C[C@]12C=CC(=O)C=C1CC[C@H]1[C@@H]3C[C@@H](O)[C@](O)(C(=O)CO)[C@@]3(C)C[C@H](O)[C@@]12F	–	–	0.162 (inactive) and 0.389 (inactive)	0.159 and 0.935	2.37 (active) and 0.76 (inactive)	0.938 (inactive) and 0.869 (inactive) and 0.939 (inactive)	0.943 and 0.955 and 1.2	7680 and 5920 and 7610	8190 and 6810 and 8100	inactive	10 nM (inactive)	36 AU (inactive)	–	–
NS(=O)(=O)c1cc(C(=O)O)c(NCc2ccco2)cc1Cl	–	–	-0.297 (inactive) and -0.16 (inactive) and 0.0353 (inactive)	0.703 and -0.228 and 0.451	0.405 (inactive) and 0.415 (inactive)	–	–	–	–	–	10 nM (inactive)	72 AU (inactive)	inactive	–
Cc1nccn1CC1CCc2c(c3ccccc3n2C)C1=O (stereo not drawn)	–	–	-0.478 (inactive) and 0.555 (inactive) and 0.267 (inactive)	0.23 and 0.514 and 0.91	0.415 (inactive) and 0.495 (inactive) and 0.69 (inactive)	–	–	–	–	–	10 nM (inactive)	–	inactive	–
